The values that follow come from ChEMBL document CHEMBL3433997, “St. Jude Leishmania screening dataset” (2016).

The term inhibition denotes the change of the read-out against control, counted positive when it falls.

Format in all cases: functional
Experiment [1] has as its target Solute carrier family 2, facilitated glucose transporter member 1 (Homo sapiens) (UniProt P11166). Put plainly: ST_JUDE_LEISH: Cytotoxicity at 2uM final concentration against transgenic Leishmania Mexicana promastigotes LmGLUT1 that are glucose transport deficient and complemented with the human glucose transporter GLUT1. Activity is measured by DNA content using SYBR green in vitro.

Experiment [2] addresses Hexose transporter 1 (Plasmodium falciparum) (UniProt O97467). Put plainly: ST_JUDE_LEISH: Cytotoxicity at 2uM final concentration against transgenic Leishmania Mexicana promastigotes LmPfHT that are glucose transport deficient and complemented with the Plasmodium falciparum hexose transporter. Activity is measured by DNA content using SYBR green in vitro.
Experiment [3] concerns the target Glucose transporter (Leishmania mexicana) (UniProt O61059). Put plainly: ST_JUDE_LEISH: Cytotoxicity at 2uM final concentration against transgenic Leishmania Mexicana promastigotes LmGT2 that are glucose transport deficient and complemented with the L. Mexicana glucose transporter 2. Activity is measured by DNA content using SYBR green in vitro.

Each structure is given as a SMILES string. Values joined by “and” are separate entries in the source; they are usually repeats but may differ in a detail not shown here. Equal entries are not always repeated.

Solute carrier family 2, facilitated glucose transporter member 1 (Homo sapiens), sequence (P11166 whole entry): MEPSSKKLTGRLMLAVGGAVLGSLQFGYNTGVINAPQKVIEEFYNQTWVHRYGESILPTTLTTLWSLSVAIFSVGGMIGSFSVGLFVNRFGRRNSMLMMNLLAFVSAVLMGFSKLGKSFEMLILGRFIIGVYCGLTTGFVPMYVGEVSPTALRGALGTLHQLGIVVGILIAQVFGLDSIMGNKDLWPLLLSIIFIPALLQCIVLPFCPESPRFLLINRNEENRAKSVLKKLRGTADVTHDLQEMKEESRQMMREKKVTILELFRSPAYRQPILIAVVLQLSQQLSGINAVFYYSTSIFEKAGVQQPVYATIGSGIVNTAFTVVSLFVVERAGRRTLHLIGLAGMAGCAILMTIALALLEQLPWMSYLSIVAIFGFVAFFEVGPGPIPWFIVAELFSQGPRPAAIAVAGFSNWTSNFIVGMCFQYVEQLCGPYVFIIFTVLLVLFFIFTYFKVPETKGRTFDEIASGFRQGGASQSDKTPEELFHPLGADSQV

As to `CCCc1cc(O)c2c3c(c(=O)oc2c1)CN(C)CC3`, the inhibition in experiment [1] worked out at 0.29%; in experiment [2], 0.97%; in experiment [3], 1.39%.
The like results for `COC(=O)c1ccc(CC(C)NCC(O)c2ccc3ccc4ccccc4c3c2)cc1` (centres undefined) were, in that order, 3.1%, 1.22% and 3.14%.
Taken in the same sequence, the figures for `CC[C@H]1CN2CC[C@H]1C[C@H]2[C@H](O)c1cc(-c2ccc(C)cc2)nc2ccc(OC)cc12` were 1.44%, 0.47% and -0.1%.
Taken in the same sequence, the figures for `O=C(CC1CCCC1)N(CC1CCN(Cc2ccc(C(F)(F)F)cc2)CC1)c1ccc(N2CCOCC2)c(F)c1` were 13.5%, 10.9% and 14%.
For the compound `O=C(Nc1cc(C(F)(F)F)cc(C(F)(F)F)c1)c1cc(Cl)ccc1O`, the inhibition in experiment [1] turned out to be 7.09%; in experiment [2] it was 7.96%; in experiment [3] it was 8.03%.
In the case of `O=C(C=Cc1ccccc1Br)NC1CCC(CN2CCC(c3c[nH]c4ccccc34)CC2)CC1` (centres undefined), the inhibition was 9.4% and 3.03% in experiment [1]; 3.62% and 2.4% in experiment [2]; 0.32% and 2.12% in experiment [3].
Turning to `CC[C@H]1CN2CC[C@H]1C[C@H]2[C@H](O)c1cc(N2CCC3CCCCC3C2)nc2ccc(OC)cc12` (some centres undefined), the values for the inhibition in experiment [1], in experiment [2] and in experiment [3] were 3.3%, 4.42% and 3.38%, respectively.
The like results for `CCCc1c(C(=O)NC2CCC(CN3CCC(c4c[nH]c5ccccc45)CC3)CC2)cnn1-c1c(Cl)cc(Cl)cc1Cl` (centres undefined) were, in that order, 4.74%, 3.29% and 3.07%.
With `CC(=O)Nc1ccc(OCCN(CC(F)(F)F)c2ccc(C#N)cc2C(F)(F)F)cc1`, the inhibition was found to be 2.13% in experiment [1], 2.71% in experiment [2] and 0.98% in experiment [3].
Taken in the same sequence, the figures for `CCCCCCCc1cc(O)c2c3c(c(=O)oc2c1)CN(C)CC3` were 10.7%, 11.3% and 10.7%.
Taken in the same sequence, the figures for `CCN1CC=C(c2c[nH]c3ccccc23)CC1` were 0.74%, 1.07% and 0.73%.
Taken in the same sequence, the figures for `O=C(Nc1ccc(Cl)c(Cl)c1)N1CCC(CN2CCC(c3c[nH]c4ccccc34)CC2)CC1` were 6.13%, 5.01% and 4.11%.
`CC[C@H]1CN2CC[C@@H]1C[C@H]2[C@H](O)c1cc(N2CCSCC2)nc2ccc(OC)cc12`: the results for the inhibition in experiment [1], in experiment [2] and in experiment [3] were 3.55%, 3.67% and -0.01%, respectively.
Consider `CC(Cc1ccc(OCc2ccccc2)cc1)NCC(O)c1cccc(Cl)c1` (centres undefined), for which the inhibition was 5.48% in experiment [1], 3.61% in experiment [2] and 4.23% in experiment [3].
Consider `CO[C@@H]1C[C@@H](C(=O)Nc2ccccc2)N(c2ccc(C#N)c3ccccc23)C1`, for which the inhibition turned out to be 4.31% in experiment [1], 5.45% in experiment [2] and 3.78% in experiment [3].
Taken in the same sequence, the figures for `CCCCn1c(C)c(C(=O)OCC)c2cc(OC(C)=O)c(Br)cc21` were 1.92%, 1.76% and 3.29%.
Taken in the same sequence, the figures for `CN1C(=O)OC[C@@H]1Cc1ccc2[nH]cc(C3=CCN(Cc4ccccc4)CC3)c2c1` were 2.44%, 7.87% and -0.74%.
With `OC(CNC1CCCCC1)c1ccc(Cl)c(Cl)c1` (centres undefined), the inhibition in experiment [1] is -1.03%; in experiment [2] it was -0.96%; in experiment [3], -0.95%.
